Source: the supplement of paper PMC6555819

How the values were obtained:
Test in all cases: PBM binding z-score (relative to random genomic background probes); higher = stronger binding; sequences stand for … in GC…GCGATTGACAGCGTAGAATGAAGG
[1] = tested on: RARb homodimer (NR concentration 270 nM)
Summary of the method: (§1)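 Binding buffer was PBS pH 7.4 with 2% milk, 0.02% Triton X-100, 1 mM DTT, 0.2 mg/mL BSA and 0.4 mg/ml salmon testes DNA. In it, ligand-free nuclear receptor dimers were incubated 1 h on custom Agilent 4×180K protein-binding microarrays carrying double-stranded probes. Antibodies against each partner (one per run) detected binding, and z-scores were calculated against random background probes after regression normalization of scanned fluorescence.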

[2] = tested on: RARg:RXRa (NR concentration 270 nM, RXRa partner concentration 90 nM)
Summary of the method: as §1

[3] = tested on: RARg homodimer (NR concentration 270 nM)
Summary of the method: as §1

[4] = tested on: RXRa DBDmut IVT, anti-RXR (DBD mutation: RXRa K156A/R161A, NR concentration 90 nM)
Summary of the method: as §1

[5] = tested on: RXRa homodimer (NR concentration 180 nM)
Summary of the method: as §1

[6] = tested on: THRa:RXRa (NR concentration 90 nM, RXRa partner concentration 90 nM)
Summary of the method: as §1

[7] = tested on: THRa homodimer (NR concentration 90 nM)
Summary of the method: as §1

[8] = tested on: VDR homodimer (NR concentration 270 nM)
Summary of the method: as §1

Sequence | PBM binding z-score [1] | PBM binding z-score [2] | PBM binding z-score [3] | PBM binding z-score [4] | PBM binding z-score [5] | PBM binding z-score [6] | PBM binding z-score [7] | PBM binding z-score [8]
CATACAGGGTCAGCTAGGCCACAGTAGGGACGGC | 3.58 | 4.56 | 4.98 | 1.69 | 4.55 | 3.28 | 1.02 | 1.89
TAGCCTAGATCATGCGGGCCAGTATAGTGTCGGC | -1.16 | -0.937 | -0.627 | -1 | -0.796 | -1.05 | -1.46 | -1.14
ACTAGCAGGCGAAGGGTCACTCAAGATTAGTCCG | 3.34 | 3.45 | 3.42 | 0.405 | 3.49 | 2.32 | -0.224 | 0.989
ACAGACAGGTGAGTGAAGGTAATTCAGCTGGACG | -0.0285 | 0.335 | 0.578 | -0.442 | 0.191 | 1.25 | -0.521 | -0.158
TCTGCTAGGTCAGCGATGGTCAGCTAATCTGCTA | 2.71 | 2.89 | 3.88 | 0.156 | 1.25 | 2.4 | -0.062 | -0.739
TGAATGAGGTTAAAGTTCAGGGAACGTGGCGTCG | 3.35 | 4.76 | 2.66 | 1.93 | 6.97 | 3.63 | 0.772 | 2.62
TCGAGTAGGGTACCAATGGGGCATTCAGCTTTCT | 0.23 | -0.106 | -0.439 | -0.161 | 0.0647 | -0.59 | -0.915 | -0.697
TCTATTAGTTGATTAGGGCAAGCGAAACAGCGGA | 0.589 | 0.429 | 0.466 | 0.689 | 0.305 | 0.409 | 0.23 | 0.398
TCATATAGGTAACACAGGTGAAAGTCGGCATCTA | 1.12 | 1.13 | 0.999 | 1.73 | 1.55 | 1.36 | 0.518 | 0.493
AGAACGAGTGCACGCTGAGTTGATAGCAGAGTAG | -0.576 | 0.354 | 0.356 | 3.07 | 0.384 | -0.0909 | -0.746 | 2.64
CGAACTAGGTCATCCAGGACACTGAATACATTGA | 3.19 | 4.13 | 4.86 | 2.38 | 3.13 | 4.19 | 3 | 3.09
CGTCAAAGTTCAAGGTGACGTAACAGAAAGCAGC | 4.19 | 5.57 | 6.39 | 4.67 | 4.63 | 3.25 | 1.36 | 3.17
GCTGCTAGGTCAGGTTGGTCAGCGAACGGGTACG | 2.73 | 2.68 | 4.03 | 0.514 | 1.11 | 1.8 | 0.422 | 0.896
TCTAGTTGGTCACGCAGGTCACACACGACGGGTA | 3.63 | 3.59 | 3.7 | 1.03 | 3.08 | 2.92 | 1.81 | 1.76
